Compound activity (PubChem BioAssay)
Hits are enriched below; roughly 0.9% of the tested compounds scored in any of these assays.
CDC25B CDK2 inh: human CDC25B-CDK2/CyclinA binding inhibition. P30305+P24941. AID 1259370. 94,000 compounds, 0.72% hits. z-score (concentration not given with the values). HTRF CDC25B-CDK2/CyclinA binding, anti-His/anti-Flag; stronger effect = higher value; in the data active = z-score above about 3.2
TAR Tat displ: HIV-1 TAR-Tat binding disruption | 100,000 compounds, 0.6% hits | z-score (no concentration beside the values) | HIV-1 TAR RNA, Tat peptide displacement FRET; stronger effect = higher value | AID 1259389; active = z-score of 3 or more in at least 2 runs
Numbers stand for hits.

Cc1ccc(S(=O)(=O)NC2CCN(c3ncccn3)CC2)cc1 was read as CDC25B CDK2 inh inactive and TAR Tat displ inactive.
`COc1ccc(CN2CSC3=C(C#N)C(c4cccs4)CC(=O)N3C2)cc1` (centres undefined) gave CDC25B CDK2 inh 3.99 and TAR Tat displ inactive.
`CCOC(=O)C1=C(C)Nc2ncnn2C1c1ccncc1` (centres undefined) gave CDC25B CDK2 inh inactive and TAR Tat displ inactive.
For O=C(CSc1nc(=O)n(-c2ccc(Cl)cc2)c2c1CCC2)c1ccccc1 the results were CDC25B CDK2 inh inactive and TAR Tat displ inactive.
Cc1cc(C)c2c(=O)cc(C(=O)Nc3sc4c(c3C(=O)NCc3ccco3)CCC4)oc2c1 was read as CDC25B CDK2 inh 4.01 and TAR Tat displ inactive.
For CCN(CC)C(=O)Nc1cn(C)c(=O)c2ccccc12 the results were TAR Tat displ inactive.
`O=c1c(NCCc2ccc(Cl)cc2)c(-c2ccc(Cl)cc2)c1=O` gave TAR Tat displ inactive.
`O=C(c1ccc(NC(=O)N2CCSc3ncccc32)cc1)N1CCN(c2ncccn2)CC1` gave TAR Tat displ inactive.
Cn1c2c(c(=O)[nH]c1=O)C(c1ccccc1)C1=C(N2)c2ccccc2C1=O (centres undefined) was read as CDC25B CDK2 inh inactive and TAR Tat displ inactive.
For COc1ccc(C2CC(=O)N3CN(Cc4cccnc4)CSC3=C2C#N)cc1 (centres undefined) the results were CDC25B CDK2 inh inactive and TAR Tat displ inactive.
`COc1ccccc1C1CC(=O)N2CN(Cc3ccccc3)CSC2=C1C#N` (centres undefined) gave CDC25B CDK2 inh 5.3 and TAR Tat displ inactive.
For C=CCOc1ccc(C2CC(=O)Nc3c2c(C)nn3-c2nncc(-c3ccc(F)cc3)n2)cc1 (centres undefined) the results were CDC25B CDK2 inh inactive and TAR Tat displ 15.8.
O=C(CSc1nnc(-c2cccnc2)o1)NCC1CCCO1 (centres undefined) was read as CDC25B CDK2 inh inactive and TAR Tat displ inactive.
`Cc1ccc(Cc2nc(CCNS(=O)(=O)c3cccc4nsnc34)n[nH]2)cc1` gave TAR Tat displ inactive.
For CCNC(=O)c1c(NC(=O)c2nn(-c3ccc(F)cc3)ccc2=O)sc2c1CCCC2 the results were CDC25B CDK2 inh inactive and TAR Tat displ inactive.
Screening N#CC1=C2SCN(c3ccccc3F)CN2C(=O)CC1c1cccc(Br)c1 (centres undefined) returned CDC25B CDK2 inh inactive and TAR Tat displ inactive.
Screening CN(Cc1ccccc1)C(=O)CSc1nc(-c2ccc3c(c2)OCO3)nc2cc(=O)[nH]n12 returned TAR Tat displ 26.1.
Screening CCCn1c(CCC(=O)NC(C)CCc2ccco2)nc2cccnc21 (centres undefined) returned CDC25B CDK2 inh inactive and TAR Tat displ inactive.
`O=C(Nc1ccc(Cl)cc1)Nc1csc2c1CCCC2` gave CDC25B CDK2 inh inactive and TAR Tat displ inactive.
`Cc1nn(-c2ccccc2)c2c1C(c1cccnc1)C1=C(CCCC1=O)N2` (centres undefined) gave CDC25B CDK2 inh inactive and TAR Tat displ inactive.
For CCOC(=O)c1c(NC(=O)CC2Sc3ccccc3NC2=O)sc2c1CCCC2 (centres undefined) the results were CDC25B CDK2 inh inactive.
Screening CC(=O)Oc1ccc(C2Nc3ccc(C)cc3C3C=CCC32)c(OC(C)=O)c1 (centres undefined) returned CDC25B CDK2 inh inactive and TAR Tat displ inactive.
For CCN(Cc1ccccc1)C(=O)Nc1c[nH]c2ccccc2c1=O the results were CDC25B CDK2 inh inactive and TAR Tat displ inactive.
For N#CC1=C2SCN(c3ccc(Br)cc3)CN2C(=O)CC1c1ccccc1F (centres undefined) the results were CDC25B CDK2 inh 7.27 and TAR Tat displ inactive.
C=CC[n+]1ccc(/C=C2\Sc3ccccc3N2C)cc1 was read as CDC25B CDK2 inh inactive and TAR Tat displ inactive.
Cc1ccc2c(c1)N(C(=O)N1CCC(C(=O)NC(C)c3ccc4c(c3)OCCO4)CC1)CC(C)O2 (centres undefined) was read as TAR Tat displ inactive.
`Cc1cc2c3c([nH]c2cc1S(=O)(=O)Nc1cccnc1)CCCC3=O` gave TAR Tat displ 7.64.
For Oc1cc(O)cc(/C=C/c2ccc(O)c(O)c2)c1 the results were CDC25B CDK2 inh inactive and TAR Tat displ 37.
For COc1ccc(CN2CSC3=C(C#N)C(c4cccc(OC)c4)CC(=O)N3C2)cc1 (centres undefined) the results were CDC25B CDK2 inh 7.6 and TAR Tat displ inactive.
CN(C(=O)CSc1nc(-c2ccc3c(c2)OCO3)nc2cc(=O)[nH]n12)c1ccccc1 was read as TAR Tat displ inactive.
COc1ccc(CCn2c(C)c3c(C)nn4cc(-c5ccc(C)o5)cc4c3c2C)cc1OC was read as CDC25B CDK2 inh inactive and TAR Tat displ 35.
For FC(F)(F)C(=C(NC(=S)N1CCCCCC1)C(F)(F)C(F)(F)F)C(F)(F)F the results were CDC25B CDK2 inh 5.65.
COc1ccc(N2CSC3=C(C#N)C(c4ccc(Cl)cc4)CC(=O)N3C2)cc1OC (centres undefined) was read as CDC25B CDK2 inh inactive and TAR Tat displ inactive.
For N#CC1=C2SCN(c3cccc(Cl)c3)CN2C(=O)CC1c1ccccc1 (centres undefined) the results were CDC25B CDK2 inh 9.15 and TAR Tat displ inactive.
`CCc1ccccc1Nc1nc(-c2sc(N)nc2C)cs1` gave CDC25B CDK2 inh inactive and TAR Tat displ inactive.
`Cc1ccc(Nc2c(-c3ccc4c(c3)CCCC4)c(=O)c2=O)cc1N(C)C` gave TAR Tat displ inactive.
Screening N#CC1=C2SCN(CCN3CCOCC3)CN2C(=O)CC1c1ccc(F)cc1 (centres undefined) returned CDC25B CDK2 inh inactive and TAR Tat displ inactive.
For O=C(CSc1ccsc1[N+](=O)[O-])Nc1cc(F)ccc1F the results were CDC25B CDK2 inh inactive and TAR Tat displ inactive.
Screening Cc1occc1-c1nnc(SCC(=O)Nc2ccc(Cl)cc2)o1 returned CDC25B CDK2 inh 10.2 and TAR Tat displ inactive.
`O=C(CCc1nnc2ccc(N3CCCCC3)nn12)Nc1nccs1` gave TAR Tat displ inactive.
`COc1ccc(Cc2nn3c(C(F)(F)F)nnc3s2)cc1OC` gave CDC25B CDK2 inh inactive and TAR Tat displ inactive.
Screening O=c1[nH]c2ccc(S(=O)(=O)N3CCN(c4ccccc4)CC3)cc2[nH]c1=O returned CDC25B CDK2 inh inactive.
`S=c1nn[nH]n1-c1cc(Cl)c(Cl)cc1Cl` gave CDC25B CDK2 inh inactive.
For COc1ccc(Nc2nc(N)nc(CN3CCN(c4ccccc4)CC3)n2)cc1 the results were CDC25B CDK2 inh inactive.
Screening COc1cc(NS(=O)(=O)c2ccc3c(c2)NC(=O)C(C)CS3)cc(OC)c1 (centres undefined) returned TAR Tat displ inactive.
Cc1ccc(-c2cn3c(n2)sc2cc(C(=O)NC(C)C)ccc23)cc1 was read as TAR Tat displ inactive.
For Cc1cc2c3c([nH]c2cc1S(=O)(=O)NCc1ccc(F)cc1)CC(C)(C)CC3=O the results were TAR Tat displ inactive.
Screening CCCCn1c(=O)c2c(nc3n2CCN3c2ccc(C)cc2)n(C)c1=O returned TAR Tat displ inactive.
